Assay results: the supplement of paper PMC12494721
Structures can show the parent of a compound that is named as a salt.

What follows are compounds tested on Klebsiella aerogenes DSM 30053 (assay: fold change of Putrescine concentration vs plate DMSO controls (fold change (ratio)); higher = more amine produced, active = hit call of the paper (significant change in both replicates, either direction)). Conditions: incubation time: 27 h, anaerobic, 37 °C;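 for the amine columns active = adjusted P below 0.05 in both replicates with a change the same way and a mean fold change under 0.8 or over 1.25; inactive = the rest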.
In short: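 Amines were quantified by LC–triple-quadrupole MS in dynamic MRM mode against external calibration curves, with drift correction within each batch. The samples were whole anaerobic mGAM cultures of four gut bacterial strains, grown for 27 h at 37 °C in 80 µL wells and extracted with cold acetonitrile/methanol with 0.1% formic acid, then centrifuged. Values are reported as fold change over DMSO controls on the same plate. The mean of 2 biological replicates is given.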
With COc1ccc(CC(C)NCC(O)c2ccc(O)c(NC=O)c2)cc1 (configuration not stated) [Formoterol fumarate] (20 µM) the “fold change of Putrescine concentration” value was 0.951 (inactive). CCN(CC)CCc1nc(-c2ccccc2)no1 [Oxolamine citrate salt] (20 µM) was tested, and the “fold change of Putrescine concentration” value was 1.01 (inactive). With O=C(O)c1cc(-c2ccc(F)cc2F)ccc1O [Diflunisal] (20 µM) the “fold change of Putrescine concentration” value was 0.988 (inactive). For NC(=O)NC1NC(=O)NC1=O (configuration not stated) [Allantoin] (20 µM), the “fold change of Putrescine concentration” value was 0.972 (inactive). With CN1CCCN=C1/C=C/c1cccs1 [Pyrantel tartrate] (20 µM) the “fold change of Putrescine concentration” value was 1 (inactive). CCN1CCN(c2cc3c(cc2F)c(=O)c(C(=O)O)cn3C2CC2)CC1 [Enrofloxacin] (20 µM) was tested, and the “fold change of Putrescine concentration” value was 0.619 (active). In the case of CCCNC(C)C(=O)Nc1c(C)csc1C(=O)OC (configuration not stated) [Articaine hydrochloride] (20 µM), the “fold change of Putrescine concentration” value is reported as 0.992 (inactive). For CCN(CC)CC(=O)Nc1c(C)cccc1C [Lidocaine hydrochloride] (20 µM), the “fold change of Putrescine concentration” value was 1.01 (inactive). In the case of CCn1cc(C(=O)O)c(=O)c2cc(F)c(N3CCNC(C)C3)c(F)c21 (configuration not stated) [Lomefloxacin hydrochloride] (20 µM), the “fold change of Putrescine concentration” value is reported as 0.627 (active). For C[C@]12CCC(=O)C=C1CC[C@@H]1[C@@H]2C(=O)C[C@@]2(C)[C@H]1CC[C@]2(O)C(=O)CO [Cortisone] (20 µM), the “fold change of Putrescine concentration” value was 1 (inactive). With CCN(CC)CCNC(=O)c1cc(Cl)c(N)cc1OC [Metoclopramide monohydrochloride] (20 µM) the “fold change of Putrescine concentration” value was 1.03 (inactive). For C[C@@H](CN1CC(=O)NC(=O)C1)N1CC(=O)NC(=O)C1 [Dexrazoxane hydrochloride] (20 µM), the “fold change of Putrescine concentration” value was 1.02 (inactive).
